Screens: PubChem BioAssay, Broad Institute
A selection: hits, their analogues and other compounds. The true share with any hit is near 2.1%.
NSD2 HMT inh: inhibitors of human histone methyltransferase NSD2; O96028; NSD2 peptide methylation, AlphaScreen, 120 min; inhibition, % at 12.5 µM; 0.54% of 310,000 active; in the data active = inhibition above about 50%
ARNT TACC3 PPI: disrupts binding between human ARNT and TACC3 | Q9Y6A5 | AlphaScreen His-ARNT PAS-B/GST-TACC3 binding, luminescence; TACC3 fragment carries E629A point mutation | AID 623870 | 0.66% of 390,000 active | inhibition, % at 9.99 µM;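 active = mean inhibition of replicates at least 50% and at least half of replicates each reaching 50%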;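 note: 0% = complete ARNT plus TACC3 wells and 100% = ARNT alone without TACC3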
SIRT5 block: blocks human SIRT5 desuccinylation of peptide; Q9NXA8; Purified SirT5, succinyl-peptide AMC, trypsin-coupled fluorescence; inhibition, % at 15 µM; 1.1% of 330,000 active; AID 652115; in the data active = inhibition above about 15%
Target sequence (Q9NXA8 whole entry, looked up): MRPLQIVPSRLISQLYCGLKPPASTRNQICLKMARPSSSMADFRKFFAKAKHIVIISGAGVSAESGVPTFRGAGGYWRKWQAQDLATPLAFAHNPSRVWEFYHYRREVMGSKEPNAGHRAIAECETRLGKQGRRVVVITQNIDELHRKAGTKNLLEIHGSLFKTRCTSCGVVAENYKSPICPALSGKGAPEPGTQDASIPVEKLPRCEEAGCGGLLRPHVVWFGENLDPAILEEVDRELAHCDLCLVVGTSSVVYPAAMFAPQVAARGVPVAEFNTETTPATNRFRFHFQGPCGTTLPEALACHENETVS
Casp6 inh: blocks human caspase-6 cleavage activity. P55212. purified caspase-6, Z-VEID-R110 cleavage fluorescence. inhibition, % at 12.5 µM. 0.53% of 350,000 active. AID 686996;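 active = mean inhibition across replicates at least about 35%, with every replicate also reaching that limit, limit read from the data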;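 note: 0% = median of neutral control wells and 100% = no fluorescence left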
Target sequence (P55212 24-179 limits assumed): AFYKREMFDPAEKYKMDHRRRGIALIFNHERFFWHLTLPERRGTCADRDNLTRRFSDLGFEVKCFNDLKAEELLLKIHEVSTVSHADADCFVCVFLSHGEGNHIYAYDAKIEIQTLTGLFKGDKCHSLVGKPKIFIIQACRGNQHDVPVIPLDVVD
Target sequence (P55212 194-293 limits assumed): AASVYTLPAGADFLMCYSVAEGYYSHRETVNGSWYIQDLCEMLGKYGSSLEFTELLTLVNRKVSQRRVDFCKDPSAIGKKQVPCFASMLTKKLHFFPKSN
PfHsp90 set2: growth inhibition of yeast expressing Plasmodium Hsp90; S. cerevisiae expressing PfHsp90, BacTiter-Glo ATP, 48 h; yeast lacking PDR1 and PDR3 efflux regulators; inhibition, % at 9.4 µM; 0.32% of 310,000 active; AID 504621;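 active = every replicate shows inhibition above about 80%, whatever the replicate mean, limit read from the data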;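 note: 0% = DMSO neutral controls and 100% = 20 µM radicicol positive controls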
An asterisk follows results filed as active.

`Cc1ccc2nc(NC3=NC(CC(=O)O)C(=O)N3)nc(C)c2c1` (centres undefined) gave NSD2 HMT inh -1, ARNT TACC3 PPI -34, SIRT5 block 44* and Casp6 inh 1.
Screening CCCC(O)C#Cc1cnc2c(c1)C(=O)N([C@H](C)CO)C[C@H](C)[C@H](CN(C)C(=O)NC(C)C)O2 (some centres undefined) returned ARNT TACC3 PPI 1, SIRT5 block -1 and Casp6 inh -5.
CCOC(=O)C1Nc2ccc(C(=O)O)cc2C2C=CCC12 (centres undefined) was read as NSD2 HMT inh 100*, ARNT TACC3 PPI 9, SIRT5 block 14, Casp6 inh 23 and PfHsp90 set2 3.
Screening CC(=O)N/N=C/c1c(C)[nH]n(-c2ccccc2)c1=O returned NSD2 HMT inh -2, SIRT5 block -3, Casp6 inh 12 and PfHsp90 set2 -6.
C[C@@H]1CN([C@H](C)CO)C(=O)c2cc(NC(=O)Cc3cn(C)c4ccccc34)ccc2O[C@@H]1CN(C)Cc1ccc(-c2ccccc2)cc1 was read as SIRT5 block 4 and Casp6 inh 0.
O=C(CSC1CC(=O)N(c2ccc(C(=O)O)cc2)C1=O)Nc1ccc(Cl)cc1 (centres undefined) was read as NSD2 HMT inh 1, ARNT TACC3 PPI 1, SIRT5 block 18* and PfHsp90 set2 -27.
C[C@@H]1CN([C@@H](C)CO)S(=O)(=O)c2ccc(C#CC3CC3)cc2O[C@H]1CN(C)CC1CCOCC1 was read as ARNT TACC3 PPI 16, SIRT5 block 0 and Casp6 inh -3.
For N#CCCN(C(=O)COC(=O)c1ccc2c(c1)NC(=O)CS2)c1ccc2c(c1)OCCO2 the results were NSD2 HMT inh 0, SIRT5 block 37*, Casp6 inh -4 and PfHsp90 set2 15.
For Cc1cccc(-c2ccc([C@H]3[C@H]4CN(S(=O)(=O)c5cccc(F)c5)CC(=O)N4[C@H]3CO)cc2)c1 the results were SIRT5 block 19* and Casp6 inh -1.
For CCC(=O)N[C@H]1CC[C@H](CCNC(=O)Nc2ccc(F)cc2)O[C@H]1CO the results were ARNT TACC3 PPI -1, SIRT5 block 1 and Casp6 inh -2.
CN(C)C(=O)c1cccc(-c2ccc([C@H]3[C@H](CO)N4CCCCN(CCC(F)(F)F)C[C@@H]34)cc2)c1 was read as ARNT TACC3 PPI -5, SIRT5 block -2 and Casp6 inh 0.
`C1=CC2=NC34CCCCC3CC3=C(CCCC3)N4C2=CC1=NC1CCCCC1` (centres undefined) gave ARNT TACC3 PPI 10 and PfHsp90 set2 -6.
O=C(Nc1ccc(F)cc1)N[C@H]1CC[C@H](CCNC(=O)c2ccccc2F)O[C@H]1CO was read as SIRT5 block 0 and Casp6 inh 1.
COc1ccc(NC(=O)NN2CCN(C)CC2)cc1 was read as NSD2 HMT inh -1, ARNT TACC3 PPI -9, SIRT5 block -1, Casp6 inh -2 and PfHsp90 set2 -5.
O=C(NCC(c1ccco1)N1CCOCC1)c1c(F)cccc1F (centres undefined) was read as NSD2 HMT inh -2, ARNT TACC3 PPI 13, SIRT5 block 17*, Casp6 inh -1 and PfHsp90 set2 4.
For Cc1cc(-c2cc(-c3ccc(Cl)cc3)nc(N)c2C#N)co1 the results were ARNT TACC3 PPI 15 and PfHsp90 set2 122*.
For NS(=O)(=O)c1ccc(N/N=C/c2ccc(O)cc2O)c([N+](=O)[O-])c1 the results were NSD2 HMT inh 18, ARNT TACC3 PPI 29, SIRT5 block 14, Casp6 inh 1 and PfHsp90 set2 -1.
CC(=O)N1[C@H](C(=O)NC2Cc3ccccc3C2)[C@@H](CO)[C@@H]2Cn3c(ccc(-c4ccncc4)c3=O)[C@@H]21 was read as ARNT TACC3 PPI -11, SIRT5 block -51 and Casp6 inh -1.
For CC1Cc2ccccc2N1CC(=O)Nc1ccc(Cl)c(S(=O)(=O)N(C)C)c1 (centres undefined) the results were NSD2 HMT inh 0, ARNT TACC3 PPI 7, SIRT5 block 16* and PfHsp90 set2 6.
`COc1cccc(/C=N/NC(=O)Cn2ccnc2C)c1` gave NSD2 HMT inh -1, SIRT5 block 2, Casp6 inh -4 and PfHsp90 set2 -22.
For COc1ccc(S(=O)(=O)N(C)[C@H]2C[C@H]3c4cc(Oc5ccccc5C)ccc4CCN3C(=O)[C@H]2[C@H](C)O)cc1 the results were SIRT5 block 17* and Casp6 inh 0.
For COc1ccc(CN(C)C[C@H]2Oc3ccc(NS(=O)(=O)c4ccccc4)cc3CC(=O)N([C@@H](C)CO)C[C@@H]2C)cc1 the results were ARNT TACC3 PPI 14 and SIRT5 block 17*.
Cc1nn(-c2ccccc2)c(C)c1C(=O)Nc1nnc(-c2ccco2)o1 was read as NSD2 HMT inh 0, ARNT TACC3 PPI 49* and PfHsp90 set2 -35.
`COc1ccc2c(c1)c(CC(=O)Nc1cccc(S(N)(=O)=O)c1)c(C)n2C(=O)c1ccc(Cl)cc1` gave NSD2 HMT inh 7, ARNT TACC3 PPI -1, SIRT5 block 17*, Casp6 inh 0 and PfHsp90 set2 13.
Screening Cn1c(SCC(=O)O)nnc1-c1ccc(NC(=O)c2ccc(Cl)c(Cl)c2)cc1 returned NSD2 HMT inh 0, ARNT TACC3 PPI 6, SIRT5 block 16*, Casp6 inh 1 and PfHsp90 set2 -11.
CC(C)C(NS(=O)(=O)c1ccc2c(c1)Cc1cc(S(=O)(=O)NC(C(=O)O)C(C)C)ccc1-2)C(=O)O (centres undefined) was read as NSD2 HMT inh 0, ARNT TACC3 PPI 3, SIRT5 block 25*, Casp6 inh 2 and PfHsp90 set2 -2.
For O=C(c1ccc(NS(=O)(=O)c2ccc(F)cc2)cc1)N1CCCCC1 the results were NSD2 HMT inh -1, ARNT TACC3 PPI 0, SIRT5 block 3, Casp6 inh -3 and PfHsp90 set2 10.
`O=C(COC(=O)c1cccc(O)c1)Nc1nnc(-c2ccccc2)o1` gave NSD2 HMT inh -2, ARNT TACC3 PPI 60*, SIRT5 block -2 and Casp6 inh 1.
CCc1ccc(CN(C)C(=O)C2CCC(=O)N(Cc3ccccn3)C2)cc1 (centres undefined) was read as NSD2 HMT inh -5, ARNT TACC3 PPI 0, SIRT5 block 31*, Casp6 inh -4 and PfHsp90 set2 10.
For COc1cccc(CN2[C@@H](CO)[C@@H](c3ccccc3)C23CN(C(=O)C2CCCC2)C3)c1 the results were SIRT5 block -3 and Casp6 inh 1.
`CCCN(C)C[C@H]1OCCCC[C@H](C)Oc2ccc(NS(=O)(=O)c3c(C)noc3C)cc2C(=O)N([C@@H](C)CO)C[C@H]1C` gave ARNT TACC3 PPI -3, SIRT5 block 2 and Casp6 inh 0.
